40 molecules from PubChem BioAssay (NCATS) can be followed below.

Results filed as inconclusive are left out. Calls of active or inactive are those of the source. Calls follow the shape of the dose curve; as a rule, active = well fitted cell-killing curve with a large enough effect; inconclusive = small, poorly fitted or top-dose-only effect, or effect the other way; inactive = no such curve, though single readings can be large or run the other way.
Potency is read from the fitted curve at half-maximal effect.

The assay is described as follows: Quantitative High-Throughput drug screen in 47 multiple myeloma cell lines against the NCATS MIPE library collection: INA6_PLB cell viability assay (AID 1918965; also: nearly all actives have a fitted effect of over 55% in size). The settings on record: INA6 myeloma viability, CellTiter-Glo ATP luminescence, 48 h; series mostly up to 45.8 µM. The text has this: PI: Beverly A. Mock Ph.D.
Laboratory of Cancer Biology and Genetics,
Center for Cancer Research, National Cancer Institute,
National Institute of Health, Bethesda, Maryland
Drug resistance and disease progression are common in multiple myeloma (MM) patients, underscoring the need for new therapeutic combinations. […] We hypothesized that effective combinations would reduce MYC expression and enhance p16 activity. […] These preclinical data identify potentially useful drug combinations for evaluation in drug-resistant MM and reveal potential mechanisms of combined drug sensitivity.
Described herein is the primary MIPE qHTS used to cherrypick compounds. Validated compounds were then further tested for potential synergistic activiy.
[1] Peat TJ, Gaikwad SM, Dubois W, Gyabaah-Kessie N, Zhang S, Gorjifard S, Phyo Z, Andres M, Hughitt VK, Simpson RM, Miller MA, Girvin AT, Taylor A, Williams D, D'Antonio N, Zhang Y, Rajagopalan A, Flietner E, Wilson K, Zhang X, Shinn P, Klumpp-Thomas C, McKnight C, Itkin Z, Chen L, Kazandijian D, Zhang J, Michalowski AM, Simmons JK, Keats J, Thomas CJ, Mock BA. Drug combinations identified by high-throughput screening promote cell cycle transition and upregulate Smad pathways in myeloma. Cancer Lett. 2023 Aug 1;568:216284. doi: 10.1016/j.canlet.2023.216284. Epub 2023 Jun 24. PMID: 37356470; PMCID: PMC10408729.
SEQUENCE No. (e.g., 1, 2, 3, etc.); […] (e.g., Cells, Incubation, Reagent, etc.); VALUE and DESCRIPTION.
1; Cells; 5 uL; white, solid bottom 1536-well Greiner assay plate.
2; Compounds; 23 nL; Kalypsis pin tool (Wako USA) equipped with a 1536-well pin head to transfer to the assay plates.
3; Incubation; 48 hours; 37C incubation.
4; Reagent;5uL; CellTiter Glo (Promega).
5; Detector; 425V; Luminescence; Viewlux PerkinElmer.
NOTES (numbers refer to Sequence numbers above)
1. The cell-based screening methods employed in this study were like those previously published. Briefly, the corresponding myeloma cell lines were screened in 1,536-well plates with 500 cells, 5-uL per well for inhibition of cell viability (assessed by measuring ATP levels with CellTiterGlo).
2. NCATS MIPE 4.0 library of approved and investigational drugs were added using the Kalypsis pin tool. Wells treated with DMSO only for 100% viability and media only wells for 0% viability were used as controls.
3. The assay plates were covered and incubated for 48 hours in a 37C, 5% CO2 incubator with controlled humidity.
4. After 48 hours, CellTilter-GloTM luminescent substrate mix (Promega) reagent was added to the assay plate and plates we incubated for 5 min at room temperature.
5. Signal was measured as median relative luminescence units on a ViewLux (PerkinElmer) multiplate reader.
[1] Heske CM, Davis MI, Baumgart JT, Wilson K, Gormally MV, Chen L, Zhang X, Ceribelli M, Duveau DY, Guha R, Ferrer M, Arnaldez FI, Ji J, Tran HL, Zhang Y, Mendoza A, Helman LJ, Thomas CJ. Matrix Screen Identifies Synergistic Combination of PARP Inhibitors and Nicotinamide Phosphoribosyltransferase (NAMPT) Inhibitors in Ewing Sarcoma. Clin Cancer Res. 2017 Dec 1;23(23):7301-7311. doi: 10.1158/1078-0432.CCR-17-1121. Epub 2017 Sep 12. PMID: 28899971; PMCID: PMC6636827.
On to `COc1cc(C(=O)N2CCC(N3CCN(C)CC3)CC2)ccc1Nc1ncc2c(n1)N(C)c1ccccc1C(=O)N2C`, for which the Potency is 935 nM (active).
To `NC(=O)c1c(OCc2c(F)cc(Br)cc2F)nsc1NC(=O)NCCCCN1CCCC1` belongs 18700 nM (active).
Then `NC1(Cc2ccc(Cl)cc2)CCN(c2ncnc3[nH]ccc23)CC1`, with 3720 nM (active); and `CCCCCN(CCC12CC3CC(CC(C3)C1)C2)C(=O)NCCCc1ccncc1`, with 16600 nM (active).
Then `O=C1CCC[C@@H]2[C@H]3CCC[N+]4([O-])CCC[C@@H](CN12)[C@@H]34` (stereo not given in full), with “inactive”; and `O=C(NC1CCNCC1)c1[nH]ncc1NC(=O)c1c(Cl)cccc1Cl`, with 590 nM (active); and `Clc1cccc(-n2nnnc2NCc2ccccc2Oc2ccccn2)c1Cl`, with “inactive”.
As to `O=C(Cc1ccc(-c2ccc(OCCN3CCOCC3)cc2)cn1)NCc1ccccc1`, the Potency was 16.6 nM (active).
To `COC(=O)C1=C(C)NC(C)=C(C(=O)OCCN2CCN(C(c3ccccc3)c3ccccc3)CC2)C1c1cccc([N+](=O)[O-])c1` (stereo not given) belongs “inactive”.
As to `Cc1nc(N)ncc1-c1nc(N2CCOCC2)c2sc(C(C)(C)O)cc2n1`, the Potency is 3720 nM (active).
`Nc1ccc(C(=O)c2cc3c(ccc4ccccc43)[nH]2)cc1`: the Potency is 2640 nM (active).
To `Cc1cc(Nc2cc(CN3CCOCC3)c3nc(C)c(Cc4ccc(Cl)cc4F)n3n2)n[nH]1` belongs 2350 nM (active); to `C#Cc1cccc(Nc2ncnc3cc(OC)c(OCCCCCCC(=O)NO)cc23)c1`, 16.6 nM (active); to `Cc1nc2cnc3ccc(C#Cc4cccnc4)cc3c2n1-c1ccc(C(C)(C)C#N)cc1`, 83.3 nM (active).
To `Cc1cnc(-c2cnc(NCCNc3ccc(C#N)cn3)nc2-c2ccc(Cl)cc2Cl)[nH]1` belongs 2350 nM (active).
Take `CN(C)CCCN=c1c2ccccc2n(C)c2[nH]c(=O)n(C)c(=O)c12`: the Potency was 3720 nM (active).
Then `Cc1ccc(-c2ncn(-c3ccc(Nc4nccc(-c5cccc(N6CCOCC6)c5)n4)cc3)n2)cn1`, with 66.2 nM (active).
Regarding `C[C@@H]1COC(Nc2ccc3ncnc(Nc4ccc(OCc5nccs5)c(Cl)c4)c3c2)=N1`, the Potency was 4690 nM (active).
Take `COc1ccc(C=Cc2cc(OC)c(OC)c(OC)c2)cc1O`: the Potency entry is “inactive”.
To `CC(C)c1ccc(Cn2ccc3c4c(N)nc(NC5CC5)nc4ccc32)cc1` belongs 1480 nM (active).
To `CC(C)=CCCC(C)=CCCC(C)=CCSc1ccccc1C(=O)O` belongs 18700 nM (active).
To `COc1cc2c(Nc3ccc(NC(=O)c4ccccc4)cc3)ncnc2cc1OCCCN1CCOCC1` belongs 11800 nM (active).
Consider `CN(C1CCc2c(c3ccccc3n2CC(=O)O)C1)S(=O)(=O)c1ccc(F)cc1` (stereo not given), for which the Potency result is “inactive”.
To `CCS(=O)(=O)c1cccc(-c2cc(C(=O)NC3CCN(C)CC3)c(C)c3[nH]c4ncc(C)cc4c23)c1` belongs 418 nM (active); to `C[C@]1(CO)CN(c2cc(C(=O)Nc3ccc4c(c3)-c3c(c(C(N)=O)nn3-c3ccc(F)cc3)CC4)c(Cl)cn2)C[C@@]1(C)CO`, 2640 nM (active); to `COC(=O)Nc1nc2ccc(C(=O)c3ccc(F)cc3)cc2[nH]1`, 418 nM (active).
Then `Cc1c(Cn2c(C)nc3c(C(=O)O)cc(N4CCOCC4)cc32)cccc1C(F)(F)F`, with 16600 nM (active).
Take `Clc1ccc2ncc(-c3cccc(NC4CNC4)n3)n2c1`: the Potency is 5900 nM (active).
To `Cn1c(=O)n(-c2ccc(C(C)(C)C#N)cc2)c2c3cc(-c4cnc5ccccc5c4)ccc3ncc21` belongs 16.6 nM (active); to `CC(C)(C)c1cc(C(C)(C)C)c(NC(=O)c2c[nH]c3ccccc3c2=O)cc1O`, “inactive”; to `COCCOc1ccc2c(c1)ncn2-c1ccc2cccc(N3CCC(N)CC3)c2n1`, 46.9 nM (active).
Then `CNC(=O)c1ccccc1Nc1nc(Nc2ccc(N3CCOCC3)cc2OC)ncc1Cl`, with 5260 nM (active).
Turning to `O=C(C=Cc1cccc(S(=O)(=O)Nc2ccccc2)c1)NO`, the Potency was 762 nM (active).
Then `COc1cc(Nc2ncc(F)c(Nc3ccc4c(n3)N(COP(=O)(O)O)C(=O)C(C)(C)O4)n2)cc(OC)c1OC`, with 833 nM (active); and `Cc1cc(N2CCOCC2)cc2[nH]c(-c3c(NC[C@@H](O)c4cccc(Cl)c4)cc[nH]c3=O)nc12`, with 296 nM (active).
To `C1Cc2[nH]nc(-c3nn[nH]n3)c2C1` belongs “inactive”; to `O=c1[nH]nc(Sc2ncc([N+](=O)[O-])s2)n1-c1ccc2c(c1)OCCO2`, 1180 nM (active).
Then `CN[C@H]1CCc2cc(OC)c(OC)c(OC)c2-c2ccc(OC)c(=O)cc21`, with 1 nM (active); and `Cc1cccc(C=NNc2cc(N3CCOCC3)nc(OCCc3ccccn3)n2)c1`, with 14800 nM (active); and `CN1CCN(c2ccc3nc(-c4c(N)c5c(F)cccc5[nH]c4=O)[nH]c3c2)CC1`, with 1320 nM (active).
